The whole screen tested about 300,000 compounds, of which about 3,600 (1.2%) were called active. The sample as a whole holds a higher share of actives than the screen did. Unmarked numbers belong to inactive results. No stated cut-off is given here; in the data, active means activation above about 30% (passing the limit was not always enough); inconclusive means no clear call, values can overlap the other calls.
Experiment: Wnt/beta-catenin pathway activators, primary screen, cell-based, plate reader, single point (AID 743398);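 further: 0% = neutral control wells and 100% = positive control wells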
Conditions: Wnt/beta-catenin reporter cell assay, activator, at 9.35 µM, active compounds read high

Row | Structure (SMILES) | activation
1 | COc1cc(/C=N/N2CCN(c3ccccc3)CC2)ccc1OC(C)=O | 3.52%
2 | COC(=O)C(C(=O)OC)c1ccccc1NS(=O)(=O)c1cccc2ccccc12 | -4.59%
3 | CC1(C(=O)NCc2ccc3c(c2)OCO3)CCN1C(=O)Cc1cccc2ccccc12 (stereo unspecified) | 12.9%
4 | Cc1ccc(OC(=O)c2c(C)nn(-c3ccccc3)c2C)cc1 | 57.6% (active)
5 | CCOc1ccc(Cl)cc1-c1cc(C(=O)NCc2cccs2)[nH]n1 | -2.6%
6 | COc1ccc(C(=O)O/N=C(\N)c2ccccn2)cc1[N+](=O)[O-] | 17%
7 | CC(C)c1cc(C(=O)N(C)C2CCCN(Cc3ccccc3F)C2)n(C)n1 (stereo unspecified) | -4.84%
8 | Nc1nc2c(ncn2[C@@H]2O[C@H](C(=O)N[C@H](Cc3ccccc3)C(=O)NCC3CCCCC3)[C@@H](O)[C@H]2O)c(=O)[nH]1 | -6.28%
9 | O=C(CSc1nc2ccccc2o1)N1c2ccccc2Sc2ccc(Cl)cc21 | -2.83%
10 | C#CCN(C[C@@H]1[C@@H](OC(=O)NC2CC2)[C@@H](OC(=O)NC2CC2)Cn2c(=O)ccc(=O)n21)S(=O)(=O)c1ccc(C)cc1 | -2.83%
11 | Oc1c(CN2CCCC2)cc(COCc2ccccc2)c2cccnc12 | 2.52%
12 | COc1ccc(/C=N/NS(=O)(=O)c2ccc(NC(C)=O)cc2)cc1 | 0.428%
13 | CCCCCCn1c(=O)n2n(c1=O)C[C@]1(OC(=O)NCc3ccc(OC)c(OC)c3)CN(S(=O)(=O)c3ccc(C)cc3)C[C@]1(O)C2 | -4.95%
14 | O=C1CC(c2ccccc2)=NN1c1ccc([N+](=O)[O-])cc1 | 5.66%
15 | OCCC#Cc1ccc(N2C(c3ccsc3)=Cc3ccc(F)cc3C2c2c[nH]c3ccccc23)cc1 (stereo unspecified) | -4.42%
16 | CC(=O)Nc1cccc(-c2cc(NC=O)c3ncc(-c4ccc(F)c(Cl)c4)n3c2)c1 | -1.52%
17 | CN(C)c1ccc(CSc2ccccc2)cc1 | 2.13%
18 | COc1cccc(C(O)c2ncc(-c3ccc4ccccc4c3)[nH]2)c1 (stereo unspecified) | 0.0285%
19 | CCCNC(=O)C1(C)CCCN(Cc2cccc(C(F)(F)F)c2)C1 (stereo unspecified) | -4.42%
20 | O=[N+]([O-])c1cccc(C=NN=Cc2ccccc2O)c1 | 68% (active)
21 | CS(=O)(=O)N1CCC(C(=O)N2CCN(c3ccccc3)CC2)CC1 | -0.44%
22 | COc1cccc(C(=O)Nc2ccc(N3CCN(C(=O)c4ccco4)CC3)cc2)c1 | -1.7%
23 | COc1cccc(CNC(=O)[C@H]2CCCN2C(=O)[C@H]2CCCN2C(=O)c2ccc(F)cc2)c1 | -3.18%
24 | O=C(NC(=O)N1CCSCC1)c1c(Cl)cccc1Cl | 31.3% (active)
25 | O=C(C(=O)N1CCC(c2ccccc2)CC1)c1ccccc1 | -2.25%
26 | CCCOc1ccc(F)cc1-c1cc(C(=O)Nc2ccc(F)cc2)[nH]n1 | -2.71%

Row | Structure (SMILES) | activation
27 | Cc1ccccc1-c1nc(NC(C)C)nc2cc(-c3ccccc3)sc12 | -8.66%
28 | COCCNC(=O)c1ccc2nc(Cc3ccc(OC)c(OC)c3)oc2c1 | 1.55%
29 | CCCNC(=O)C1(C)CCN(Cc2csc(-c3ccc(Cl)cc3)n2)C1 (stereo unspecified) | -1.95%
30 | O=C(O)c1cc([N+](=O)[O-])c(Nc2cccc3ccccc23)c([N+](=O)[O-])c1 | 0.153%
31 | Brc1ccc(COCCc2cn(Cc3ccccc3)c3ccccc23)cc1 | 11.3%
32 | Cc1cc(Cl)ccc1C(=O)C1CCCN(C(=O)c2ccc3c(c2)OCO3)C1 (stereo unspecified) | -2.01%
33 | Cc1ccc2nc(-c3ccco3)c(Cc3cccc(Cl)c3)n2c1 | -1.15%
34 | CCCn1c(N)c(C(=O)CSc2nnc(Cc3cccs3)n2C2CC2)c(=O)[nH]c1=O | 0.611%
35 | CC(=O)C1=C(C)N(Cc2ccc(Cl)cc2)C(=S)NC1c1ccc(F)cc1 (stereo unspecified) | -10%
36 | Cc1cccc(N2C(=O)c3ccc(C(=O)Nc4cccc(C(=O)O)c4)cc3C2=O)c1 | 3.97%
37 | COc1ccc(-c2cn3cccnc3n2)cc1 | 26.2%
38 | CC(C)(C)C(=O)CSc1nc2ccccc2o1 | 52.3% (active)
39 | O=C(c1ccccc1)N1N=C(c2ccccc2O)CC1c1ccc(Br)cc1 (stereo unspecified) | -1.76%
40 | Cn1c(=NC(=O)c2cnccn2)sc2ccccc21 | 40.5% (active)
41 | C[C@H](CO)N1C[C@H](C)[C@@H](CN(C)C(=O)Nc2ccccc2F)OCc2cn(nn2)CCCC1=O | -2.87%
42 | CC(=O)Nc1ccc(C=CC(=O)c2ccc([N+](=O)[O-])cc2)cc1 | -6.15%
43 | CCCCOc1ccc(-c2nnc(-c3ccco3)o2)cc1 | 46.7% (active)
44 | Nc1ccc(N=Nc2ccccc2Cl)c(N)n1 | 37.3% (active)
45 | COC(=O)[C@H]1C[C@H](OC(=O)NCc2ccccc2)[C@@]2(O)CN(S(=O)(=O)c3ccc(C)cc3)CC2[C@H]1C(=O)OC (stereo partly specified) | 0.0463%
46 | O=C(CSC(=S)N1CCOCC1)c1ccccc1 | 9.4%
47 | C=CCNC(=O)c1ccc(C)c(Br)c1 | -0.707%
48 | Cc1ccn(-c2cccc(-n3ccc(C)n3)n2)n1 | 57.6% (active)
49 | COc1ccc(OC)c(C(O)c2ncc(-c3cccc(C(F)(F)F)c3)[nH]2)c1 (stereo unspecified) | -1.7%
50 | CCN(CCn1cccn1)Cc1cn[nH]c1-c1ccc(OC)cc1F | 33.5% (active)
51 | O=C(NC1CCCCCCC1)c1cccs1 | 9.38%
52 | Cc1ccc(NC(=O)c2csc3c2CCCC3)cc1 | 33.5% (active)

Row | Structure (SMILES) | activation
53 | CC(=O)C1=C(C)N(Cc2ccccc2)C(=S)NC1c1cccc(Br)c1 (stereo unspecified) | -4.75%
54 | O=C(Nc1ccc(Cl)cn1)c1ccc2c(c1)OCCO2 | 24.2%
55 | COc1ccc2c(c1)O/C(=C\c1ccccc1O)C2=O | 39.8% (active)
56 | Cc1ccc(CSc2nnc(-c3cnccn3)n2C)cc1 | 2.04%
57 | Cc1[nH]nc2c1C(c1ccc(Br)cc1)NC2=O (stereo unspecified) | 1.31%
58 | COc1ccc(F)cc1S(=O)(=O)N1CCCCC1 | -0.652%
59 | Cc1ccc(-n2c(C)cc(/C=C(\C#N)C(=O)NCC3CCCO3)c2C)cc1 (stereo unspecified) | 38.2% (active)
60 | O=S(=O)([N-]c1nc2ccccc2nc1-[n+]1ccc(Cc2ccccc2)cc1)c1ccc(Br)s1 | 88.3% (active)
61 | Nc1ccn([C@@H]2O[C@H](C(=O)N[C@H]3CCCCNC3=O)[C@@H](O)[C@H]2O)c(=O)n1 | -3.4%
62 | CC(=O)c1ccc2c(c1)OCCOCCOc1ccc(C(C)=O)cc1OCCOCCO2 | 1.05%
63 | COc1cc2ccccc2cc1C(=O)Nc1ccncc1 | 11.7%
64 | CN(C)c1ccc(CNC23CN4CN(CN(C4)C2)C3)cc1 | 35.9% (active)
65 | CCc1nc2ccc(C(=O)Nc3ccc(OC)c(OC)c3)cn2c1N(C)C(=O)c1cccc(OC)c1 | -0.76%
66 | CCOC(=O)N1CCN(C(=O)c2ccccc2N(Cc2ccccc2)S(=O)(=O)c2ccc(OC)cc2)CC1 | -3.31%
67 | CN(C(=O)CN1CCN(c2cc(-c3ccc(OCc4ccccc4)cc3)ncn2)CC1)c1ccccc1 | -1.53%
68 | CCOc1ccccc1C(=O)N1CCC[C@@H]1C(=O)N1CCC[C@H]1C(=O)NCc1ccccc1 | 1.73%
69 | C=CC[C@]12C[C@@]3(O[C@H](c4ccc(C(F)(F)F)cc4)N=C3C[C@H](c3ccc(OC)cc3)[C@H]1C)N(C1CCN(Cc3ccccc3)CC1)C2=O | -5.8%
70 | COc1ccc(N=C(C)c2sc3ccccc3c2O)cc1 | 50.3% (active)
71 | Cc1nc(NC(=O)C(C)(C)C)sc1[N+](=O)[O-] | -2.63%
72 | CCc1nc2c(OCc3ccc(Cl)cc3Cl)cccn2c1N(C)C(=O)C(C)C | -1.94%
73 | CCOC(=O)[C@]12CCC=C1N(Cc1ccco1)C(=O)[C@H](CC(=O)NCc1cccc(C(F)(F)F)c1)C2 | -1.73%
74 | O=C(Nc1c(Cl)c(C2CC2)nn1-c1ccccc1)C(Cl)(Cl)Cl | -2.16%
75 | COC(=O)c1sccc1NC(=O)c1ccc(Cl)cc1 | -0.421%
76 | COC(=O)Cc1nnn2c1[C@H](C)[C@@H](OC)c1cc(Br)ccc1-2 | 2.78%

— PubChem BioAssay AID743398 (Broad Institute, 2014)
